Measurements taken from PubChem BioAssay (NCI).
Compounds without any hit were thinned out: in the full panel of roughly 83,000, 20% have a hit.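 For each line, cells grew in 96-well plates with the test compound present at a single concentration for 48 hours.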 Unmarked numbers belong to inactive results. Active and inactive are the calls of the source. Rule for the calls: active = growth percent below 10; inactive = the rest.

Test system: SNB-75 CNS
Assay: NCI-60 one-dose screen, 48 h (100 = growth as untreated, 0 = no growth, -100 = all killed)
Details: 10 µM unless noted

SMILES	growth
COc1ccc(-c2cn[nH]c2-c2cc(OC)c3c(c2)OCO3)cc1	-12.9% (active)
Cc1ccc(OCCn2c(C)nn(-c3ccc(Cl)cc3)c2=O)cc1	82.6%
O=C(Nc1ccc(I)cc1)c1cc([N+](=O)[O-])ccc1O	57%
O=C(NNC(=S)Nc1ccccc1)c1ccccn1	67.5%
COc1ccc(-c2cn[nH]c2-c2cc(OC)c3c(c2)OCCO3)cc1	-5.75% (active)
COc1cc(Cn2c(SCCC(=O)Nc3ccc(F)cc3)nc3ccccc3c2=O)cc(OC)c1OC	80.3%
COc1cc(-c2cc(/C=C3\CCCCC3=O)[nH]n2)cc(OC)c1OC	85.8%
Cc1ccc(S(=O)(=O)NCCCNc2nccc(-c3c(-c4ccccc4)nc4sccn34)n2)cc1	48.4%
O=C1C2=C(C(=O)c3c(O)ccc(O)c31)N(c1cccnc1)Cc1ccccc1O2	22.1%
COc1ccc(NC(=O)CSc2nc3ccc(Cl)cc3c(=O)n2-c2ccccc2C(F)(F)F)c(OC)c1OC	-17.3% (active)
CC(C)C[C@H](NC(=O)[C@@H](Cc1ccccc1)n1ccc(Nc2ccccc2)cc1=O)B(O)O	-18.6% (active)
Cc1cccc(NC(=O)c2sc3nc4c(cc3c2N)CCCC4)c1	34.5%
O=c1oc2c([nH]c3ccc4ccccc4c32)c2ccccc12	126%
CC1CCc2c(sc(NC(=O)CSc3nnc4ccccn34)c2C(N)=O)C1 (stereo not given)	104%
CC1Cc2c(N(C)C)ncnc2N(C)c2ccc(Cl)cc21 (stereo not given)	-12.4% (active)
